Measurements taken from the supplement of paper PMC10849652.
About 7,900 targets were measured; listed, in parts, are those with a hit and a random draw of the rest. About 0.6% of all pairs of compound and target were hits.

How the values were obtained:
Test in all cases: log2 fold change, soluble protein after heating vs DMSO (PISA); higher = thermal stabilisation; K562 cells, 10 uM, 30 min; active = over 0.2 and 3.5 SD of the protein, either way, in both replicates (recomputed)
[1] = compound: NC(=O)Nc1cc(-c2cccc(F)c2)sc1C(=O)N[C@H]1CCCNC1
Outline: (§1)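 K562 cells at 2×10^6 cells/mL were given 10 μM compound for 30 min. Aliquots then went through 3 min of heating across 48°C-58°C, were pooled, and were extracted in PBS with 0.5% NP-40 at 4°C, and the supernatant after 21,000xg for 90 min was quantified by TMTpro 16plex LC-MS/MS with channel sums equalised. Thermal stability relative to control samples, from duplicates, is given as log2 fold change.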

[2] = compound: NC(=O)c1cnc(N[C@@H]2CCCC[C@@H]2N)nc1Nc1cccc(-n2nccn2)c1
Outline: as §1

[3] = compound: NC1(c2ccc(-c3nc4ccn5c(=O)[nH]nc5c4cc3-c3ccccc3)cc2)CCC1
Outline: as §1

[4] = compound: NCC(=O)Nc1ccc(-n2nc(C(F)(F)F)cc2-c2ccc3c(ccc4ccccc43)c2)cc1
Outline: as §1

[5] = compound: Nc1ccccc1NC(=O)c1ccc(CNC(=O)OCc2cccnc2)cc1 [entinostat]
Outline: as §1

[6] = compound: O=C(CCCCCCC(=O)Nc1ccccc1)NO [vorinostat]
Outline: as §1

[7] = compound: O=C(CCCCCCNC(=O)c1cnc(N(c2ccccc2)c2ccccc2Cl)nc1)NO [citarinostat]
Outline: as §1

[8] = compound: O=C(O)c1ccc2c(c1)nc(Nc1cccc(Cl)c1)c1ccncc12 [silmitasertib]
Outline: as §1

[9] = compound: O=C1NC(=O)C(c2cnc3ccccn23)=C1c1cn2c3c(cc(F)cc13)CN(C(=O)N1CCCCC1)CC2
Outline: as §1

[10] = compound: c1cc(OCCN2CCCCC2)cc(-c2n[nH]c3ccc(-c4nnc[nH]4)cc23)c1
Outline: as §1

[11] = compound: c1cn2cc(-c3ccc4cn[nH]c4c3)nc(Nc3ccc(N4CCOCC4)cc3)c2n1 [entospletinib]
Outline: as §1

Measured: log2 fold change

PC (UniProt P11498)
inactive: [1] -0.025 | [2] 0.027 | [3] -0.084 | [4] 0.004 | [5] -0.003 | [6] -0.044 | [7] 0.053 | [8] -0.122 | [9] -0.099 | [10] 0.112 | [11] 0.002

PRKCQ (UniProt Q04759)
active: [1] -0.337
inactive: [2] -0.135 | [3] -0.198 | [4] -0.052 | [5] 0.002 | [6] 0.035 | [7] 0.001 | [8] 0.002 | [9] -0.021 | [10] -0.187 | [11] 0.017

PYGB (UniProt P11216)
Sequence of UniProt P11216 (P11216 whole entry, looked up): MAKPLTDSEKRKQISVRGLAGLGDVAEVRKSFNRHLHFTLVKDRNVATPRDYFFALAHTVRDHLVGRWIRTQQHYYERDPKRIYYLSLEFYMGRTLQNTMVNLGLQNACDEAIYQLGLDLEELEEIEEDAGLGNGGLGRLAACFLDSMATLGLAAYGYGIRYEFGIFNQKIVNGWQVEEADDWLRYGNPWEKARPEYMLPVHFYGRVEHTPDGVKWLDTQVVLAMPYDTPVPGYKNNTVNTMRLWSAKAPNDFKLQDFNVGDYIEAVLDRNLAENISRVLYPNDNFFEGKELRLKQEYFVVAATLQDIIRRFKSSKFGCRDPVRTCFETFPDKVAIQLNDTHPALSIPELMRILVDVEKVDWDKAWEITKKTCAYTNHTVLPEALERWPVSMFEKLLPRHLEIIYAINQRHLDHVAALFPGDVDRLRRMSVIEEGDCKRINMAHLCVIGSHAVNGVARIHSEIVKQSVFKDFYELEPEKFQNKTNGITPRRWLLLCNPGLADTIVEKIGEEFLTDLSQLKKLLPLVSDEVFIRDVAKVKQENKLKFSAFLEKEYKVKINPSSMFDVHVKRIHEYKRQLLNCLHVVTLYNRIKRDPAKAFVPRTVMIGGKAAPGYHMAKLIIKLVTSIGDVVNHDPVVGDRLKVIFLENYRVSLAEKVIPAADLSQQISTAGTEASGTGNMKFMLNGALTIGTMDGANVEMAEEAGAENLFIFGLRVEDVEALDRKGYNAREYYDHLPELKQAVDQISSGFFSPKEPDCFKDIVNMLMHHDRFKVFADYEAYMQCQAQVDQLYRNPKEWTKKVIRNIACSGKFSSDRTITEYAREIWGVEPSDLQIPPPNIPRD
inactive: [1] 0.209 | [2] -0.077 | [3] -0.018 | [4] -0.041 | [5] -0.003 | [6] 0.063 | [7] 0.033 | [8] -0.005 | [9] -0.105 | [10] -0.105 | [11] -0.156

PIGT (UniProt Q969N2)
inactive: [1] -0.01 | [2] -0.002 | [3] -0.077 | [4] -0.002 | [5] 0.018 | [6] 0.05 | [7] 0.04 | [8] 0 | [9] -0.01 | [10] -0.089 | [11] -0.018

PNPLA2 (UniProt Q96AD5)
inactive: [1] -0.075 | [2] -0.01 | [3] -0.05 | [4] -0.004 | [5] 0.078 | [6] 0.192 | [7] 0.087 | [8] 0.065 | [9] 0.012 | [10] -0.138 | [11] -0.056

PI4K2A (UniProt Q9BTU6)
inactive: [1] 0.033 | [2] 0.204 | [3] -0.152 | [4] -0.05 | [5] -0.013 | [6] 0.039 | [7] 0.072 | [8] -0.012 | [9] -0.05 | [10] 0.003 | [11] -0.011

POP1 (UniProt Q99575)
Sequence of UniProt Q99575 (Q99575 whole entry, looked up): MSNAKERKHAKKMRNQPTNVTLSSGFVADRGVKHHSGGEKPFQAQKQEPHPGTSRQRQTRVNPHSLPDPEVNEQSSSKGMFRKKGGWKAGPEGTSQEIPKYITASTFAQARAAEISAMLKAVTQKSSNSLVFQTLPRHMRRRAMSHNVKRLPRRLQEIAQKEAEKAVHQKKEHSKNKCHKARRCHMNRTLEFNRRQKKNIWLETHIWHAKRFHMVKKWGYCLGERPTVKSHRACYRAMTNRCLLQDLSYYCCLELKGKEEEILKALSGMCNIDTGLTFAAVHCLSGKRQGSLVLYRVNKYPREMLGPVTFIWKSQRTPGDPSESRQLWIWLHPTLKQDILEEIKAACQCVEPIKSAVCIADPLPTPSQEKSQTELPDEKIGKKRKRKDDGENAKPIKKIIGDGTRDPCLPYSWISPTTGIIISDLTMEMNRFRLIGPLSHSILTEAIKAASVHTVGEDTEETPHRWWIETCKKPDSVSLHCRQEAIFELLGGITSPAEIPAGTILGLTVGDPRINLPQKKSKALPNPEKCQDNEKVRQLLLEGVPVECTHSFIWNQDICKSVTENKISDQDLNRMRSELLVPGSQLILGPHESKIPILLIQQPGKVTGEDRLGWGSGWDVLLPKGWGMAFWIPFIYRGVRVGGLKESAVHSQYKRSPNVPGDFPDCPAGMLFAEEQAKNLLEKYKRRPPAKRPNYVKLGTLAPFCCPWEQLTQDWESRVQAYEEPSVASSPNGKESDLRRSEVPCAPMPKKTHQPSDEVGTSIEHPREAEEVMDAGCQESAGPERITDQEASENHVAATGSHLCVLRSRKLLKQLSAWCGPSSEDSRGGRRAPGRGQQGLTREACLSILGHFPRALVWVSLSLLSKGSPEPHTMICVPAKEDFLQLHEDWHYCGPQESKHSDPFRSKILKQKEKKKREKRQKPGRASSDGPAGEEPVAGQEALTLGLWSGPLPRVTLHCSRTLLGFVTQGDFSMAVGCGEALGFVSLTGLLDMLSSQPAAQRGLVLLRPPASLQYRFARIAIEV
inactive: [1] 0.072 | [2] 0.025 | [3] 0.03 | [4] 0.045 | [5] -0.019 | [6] -0.013 | [7] -0.003 | [8] -0.011 | [9] 0.038 | [10] -0.128 | [11] 0.027

PDE4DIP isoform 4 (UniProt Q5VU43)
inactive: [1] 0.113 | [2] -0.006 | [3] 0.009 | [4] 0.011 | [5] 0.015 | [6] -0.025 | [7] 0.018 | [8] -0.041 | [9] -0.03 | [10] -0.039 | [11] 0.018

PIK3CB (UniProt P42338)
inactive: [1] -0.057 | [2] -0.106 | [3] -0.008 | [4] -0.102 | [5] 0.014 | [6] 0.001 | [7] 0.003 | [8] -0.053 | [9] -0.039 | [10] -0.049 | [11] 0.033

PRKCE (UniProt Q02156)
inactive: [1] -0.068 | [2] -0.084 | [3] -0.177 | [4] -0.078 | [5] 0.01 | [6] 0.107 | [7] -0.019 | [8] -0.016 | [9] -0.018 | [10] -0.055 | [11] 0.016

PDLIM7 (UniProt Q9NR12)
inactive: [1] 0.003 | [2] 0.009 | [3] 0.043 | [4] -0.042 | [5] 0.011 | [6] 0.082 | [7] 0.037 | [8] -0.017 | [9] 0.021 | [10] -0.026 | [11] 0.012

PRKAR1A (UniProt P10644)
Sequence of UniProt P10644 (P10644 whole entry, looked up): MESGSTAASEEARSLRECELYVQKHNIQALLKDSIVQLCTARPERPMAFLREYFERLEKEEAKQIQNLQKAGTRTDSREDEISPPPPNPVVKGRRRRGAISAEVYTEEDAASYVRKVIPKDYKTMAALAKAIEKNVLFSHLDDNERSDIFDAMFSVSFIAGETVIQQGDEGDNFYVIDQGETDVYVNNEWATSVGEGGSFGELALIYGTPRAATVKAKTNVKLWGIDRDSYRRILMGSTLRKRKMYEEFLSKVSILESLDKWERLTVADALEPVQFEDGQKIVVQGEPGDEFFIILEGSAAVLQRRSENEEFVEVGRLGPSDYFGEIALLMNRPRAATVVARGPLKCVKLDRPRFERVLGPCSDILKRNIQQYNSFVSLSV
inactive: [1] -0.052 | [2] 0.191 | [3] 0.301 | [4] -0.041 | [5] -0.068 | [6] -0.16 | [7] 0 | [8] 0.166 | [9] 0.063 | [10] -0.04 | [11] 0.389

PSMB4 (UniProt P28070)
inactive: [1] 0.029 | [2] -0.01 | [3] 0.068 | [4] 0.01 | [5] -0.036 | [6] -0.019 | [7] 0.008 | [8] 0.002 | [9] 0.022 | [10] -0.014 | [11] -0.009

PPOX (UniProt P50336)
Sequence of UniProt P50336 (P50336 whole entry, looked up): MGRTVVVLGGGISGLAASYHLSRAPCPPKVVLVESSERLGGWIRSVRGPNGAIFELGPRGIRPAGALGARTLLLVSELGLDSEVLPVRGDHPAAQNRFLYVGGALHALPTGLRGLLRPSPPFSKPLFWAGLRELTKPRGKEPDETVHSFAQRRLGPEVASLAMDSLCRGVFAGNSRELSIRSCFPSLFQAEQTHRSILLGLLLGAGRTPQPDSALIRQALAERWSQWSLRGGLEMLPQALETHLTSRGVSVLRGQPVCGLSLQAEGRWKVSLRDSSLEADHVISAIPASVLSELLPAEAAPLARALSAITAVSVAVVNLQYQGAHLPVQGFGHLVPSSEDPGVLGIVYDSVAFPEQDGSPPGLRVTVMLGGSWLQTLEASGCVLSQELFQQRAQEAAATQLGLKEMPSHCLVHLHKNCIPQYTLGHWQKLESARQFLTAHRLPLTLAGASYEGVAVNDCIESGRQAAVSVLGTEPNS
inactive: [1] -0.042 | [2] -0.228 | [3] -0.182 | [4] -0.009 | [5] 0.04 | [6] 0.003 | [7] 0.02 | [8] 0.158 | [9] 0.094 | [10] 0.018 | [11] 0.028

PPP1R14A (UniProt Q96A00)
Sequence of UniProt Q96A00 (Q96A00 whole entry, looked up): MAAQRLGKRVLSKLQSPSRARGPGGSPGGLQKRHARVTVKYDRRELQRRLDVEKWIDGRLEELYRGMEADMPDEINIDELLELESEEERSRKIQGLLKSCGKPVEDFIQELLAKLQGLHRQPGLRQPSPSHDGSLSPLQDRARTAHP
inactive: [1] -0.051 | [2] 0.101 | [3] 0.02 | [4] 0.029 | [5] 0 | [6] 0.105 | [7] 0 | [8] -0.089 | [9] -0.014 | [10] 0.018 | [11] 0

PSPC1 (UniProt Q8WXF1)
Sequence of UniProt Q8WXF1 (Q8WXF1 whole entry, looked up): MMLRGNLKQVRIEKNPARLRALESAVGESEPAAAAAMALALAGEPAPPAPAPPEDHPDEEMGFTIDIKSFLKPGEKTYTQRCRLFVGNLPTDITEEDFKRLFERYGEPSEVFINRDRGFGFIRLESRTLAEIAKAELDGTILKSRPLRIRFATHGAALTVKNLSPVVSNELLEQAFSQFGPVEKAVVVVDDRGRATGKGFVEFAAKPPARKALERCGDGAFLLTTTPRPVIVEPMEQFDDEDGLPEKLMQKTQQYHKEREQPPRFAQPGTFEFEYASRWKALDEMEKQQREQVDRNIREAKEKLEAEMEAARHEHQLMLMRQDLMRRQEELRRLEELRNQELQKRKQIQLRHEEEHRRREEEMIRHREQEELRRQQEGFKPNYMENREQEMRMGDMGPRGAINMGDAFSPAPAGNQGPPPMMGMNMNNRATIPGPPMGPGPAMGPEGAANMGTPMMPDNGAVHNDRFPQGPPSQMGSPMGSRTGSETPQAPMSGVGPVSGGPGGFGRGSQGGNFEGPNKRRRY
inactive: [1] -0.001 | [2] -0.039 | [3] 0.021 | [4] -0.027 | [5] -0.014 | [6] 0.14 | [7] 0.067 | [8] -0.032 | [9] -0.074 | [10] -0.057 | [11] 0.034

PTP4A1 (UniProt Q93096)
Sequence of UniProt Q93096 (Q93096 whole entry, looked up): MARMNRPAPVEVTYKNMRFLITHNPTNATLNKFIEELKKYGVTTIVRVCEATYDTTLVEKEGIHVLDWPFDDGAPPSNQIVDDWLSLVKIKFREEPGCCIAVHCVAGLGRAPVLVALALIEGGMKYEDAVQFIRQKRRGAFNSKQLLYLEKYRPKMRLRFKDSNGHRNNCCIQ
inactive: [1] -0.035 | [2] -0.202 | [3] -0.007 | [4] 0.016 | [5] 0.039 | [6] -0.029 | [7] 0.063 | [8] -0.001 | [9] -0.075 | [10] 0.059 | [11] 0

PSMD3 (UniProt O43242)
inactive: [1] -0.027 | [2] 0.009 | [3] -0.032 | [4] 0.041 | [5] -0.02 | [6] -0.009 | [7] -0.009 | [8] 0.008 | [9] 0.014 | [10] -0.082 | [11] 0.049

PRKAR2B (UniProt P31323)
Sequence of UniProt P31323 (P31323 whole entry, looked up): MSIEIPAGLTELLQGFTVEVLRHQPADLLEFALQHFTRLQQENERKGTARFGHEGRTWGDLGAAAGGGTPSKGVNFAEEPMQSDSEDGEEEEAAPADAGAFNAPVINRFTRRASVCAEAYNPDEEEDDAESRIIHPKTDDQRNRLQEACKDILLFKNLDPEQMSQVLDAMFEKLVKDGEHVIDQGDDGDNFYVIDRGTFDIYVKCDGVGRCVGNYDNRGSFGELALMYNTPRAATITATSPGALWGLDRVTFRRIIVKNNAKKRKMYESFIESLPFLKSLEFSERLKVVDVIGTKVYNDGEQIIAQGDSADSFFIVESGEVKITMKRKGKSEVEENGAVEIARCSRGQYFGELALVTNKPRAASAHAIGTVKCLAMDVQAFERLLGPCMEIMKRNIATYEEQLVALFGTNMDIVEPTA
inactive: [2] -0.152 | [3] -0.223 | [4] 0.016 | [5] 0.027 | [6] 0.112 | [7] 0.078 | [8] 0.008 | [9] -0.003 | [10] -0.013 | [11] -0.166
active: [1] -0.964

PSME4 (UniProt Q14997)
inactive: [1] 0.047 | [2] -0.054 | [3] -0.204 | [4] -0.03 | [5] 0.011 | [6] 0.127 | [7] 0.047 | [8] -0.007 | [9] 0.02 | [10] -0.092 | [11] -0.003

PGK2 (UniProt P07205)
active: [9] -0.532
inactive: [1] -0.056 | [2] -0.032 | [3] -0.038 | [4] -0.134 | [5] 0.021 | [6] -0.056 | [7] -0.121 | [8] 0.172 | [10] -0.012 | [11] -0.035

PRIM2 (UniProt P49643)
Sequence of UniProt P49643 (P49643 whole entry, looked up): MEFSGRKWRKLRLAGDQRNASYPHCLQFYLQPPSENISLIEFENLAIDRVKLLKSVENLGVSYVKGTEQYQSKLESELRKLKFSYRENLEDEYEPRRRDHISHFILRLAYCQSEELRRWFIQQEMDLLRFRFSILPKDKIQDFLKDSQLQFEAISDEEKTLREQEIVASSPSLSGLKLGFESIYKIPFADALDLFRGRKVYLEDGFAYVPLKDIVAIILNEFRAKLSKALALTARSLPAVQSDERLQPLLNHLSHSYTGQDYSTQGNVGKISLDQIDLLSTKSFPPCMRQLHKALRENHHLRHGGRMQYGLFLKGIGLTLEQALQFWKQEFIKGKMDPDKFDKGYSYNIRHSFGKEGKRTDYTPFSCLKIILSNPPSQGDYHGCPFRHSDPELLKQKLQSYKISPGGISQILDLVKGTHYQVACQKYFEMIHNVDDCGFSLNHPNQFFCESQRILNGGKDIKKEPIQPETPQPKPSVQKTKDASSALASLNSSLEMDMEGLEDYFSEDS
inactive: [1] -0.035 | [2] -0.141 | [3] -0.16 | [4] -0.061 | [5] 0.058 | [6] 0.098 | [7] 0.135 | [8] 0.033 | [9] -0.096 | [10] -0.018 | [11] 0

PPP1CA (UniProt P62136)
inactive: [1] -0.036 | [2] -0.051 | [3] -0.019 | [4] -0.02 | [5] -0.012 | [6] -0.023 | [7] 0.034 | [8] 0 | [9] 0.007 | [10] -0.045 | [11] 0.037

PIP4P1 isoform 2 (UniProt Q86T03)
inactive: [1] 0.012 | [2] 0.086 | [3] -0.326 | [4] 0.095 | [5] 0.042 | [6] -0.019 | [7] 0.01 | [8] 0.054 | [9] 0.043 | [10] -0.031 | [11] 0.028

POLR2B (UniProt P30876)
inactive: [1] -0.054 | [2] 0.059 | [3] -0.043 | [4] -0.106 | [5] 0.061 | [6] -0.089 | [7] 0 | [8] 0.1 | [9] 0.09 | [10] -0.065 | [11] 0.193

POLR2G (UniProt P62487)
inactive: [1] 0.061 | [2] 0.153 | [3] -0.008 | [4] 0.003 | [5] -0.034 | [6] -0.148 | [7] -0.009 | [8] 0.004 | [9] 0.009 | [10] -0.037 | [11] 0.183

PCBP1 (UniProt Q15365)
inactive: [1] 0.007 | [2] -0.015 | [3] -0.069 | [4] -0.021 | [5] 0.044 | [6] 0.055 | [7] 0.075 | [8] 0.028 | [9] -0.046 | [10] 0.002 | [11] -0.042

PRKAR1B (UniProt P31321)
Sequence of UniProt P31321 (P31321 whole entry, looked up): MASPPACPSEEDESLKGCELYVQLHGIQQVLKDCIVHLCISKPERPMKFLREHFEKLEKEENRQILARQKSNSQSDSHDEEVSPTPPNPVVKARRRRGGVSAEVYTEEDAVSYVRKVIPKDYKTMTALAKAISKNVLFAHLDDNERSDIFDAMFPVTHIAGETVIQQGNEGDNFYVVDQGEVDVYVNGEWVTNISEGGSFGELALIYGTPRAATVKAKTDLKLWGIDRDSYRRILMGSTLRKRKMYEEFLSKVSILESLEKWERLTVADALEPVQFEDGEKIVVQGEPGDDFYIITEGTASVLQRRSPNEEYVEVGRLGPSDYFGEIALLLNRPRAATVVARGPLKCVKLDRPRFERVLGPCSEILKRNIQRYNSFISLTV
inactive: [1] 0.001 | [2] 0.085 | [3] 0.129 | [4] 0.045 | [5] -0.015 | [6] -0.031 | [7] 0 | [8] 0.07 | [9] 0.024 | [10] -0.142 | [11] 0.231
